Test results reported in PubChem BioAssay AID1578 (Sanford-Burnham Center for Chemical Genomics, 2009).
The campaign covered roughly 290,000 compounds. About 3,000 (1%) were called active. Rule as the data show it: active = inhibition mostly above about 36% (no sharp cut-off); inactive = mostly below about 34%. Shown is part of a subset that was picked to be rich in actives.

Test: NOD1 signaling inhibitors, primary screen, cell-based, luminescence, uHTS (AID 1578);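 also: HEK-293T reporter cells stimulated with the NOD1 agonist gamma-tri-DAP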
Details: NOD1-driven NF-kB luciferase reporter cells, at 4 µM, hits give high values

inhibition, inactive:
CN(C(=O)CCN1C(=O)C(C)(C)Nc2ccccc21)c1ccccc1 0.1%, CN(C)C(CNC(=O)/C=C/c1cccc(Cl)c1)c1ccccc1 (stereo not given) -22.7%, NC(=O)/C(=C/c1cccnc1)NC(=O)c1ccccc1 4.1%, CCn1cc(C(=O)NCc2ccccc2)c(=O)c2cc(F)c(N3CCN(C(=O)c4ccco4)CC3)cc21 46.3%, COc1ccc2nc(NC3=NC(c4ccccc4)CC(=O)N3)nc(C)c2c1 (stereo not given) -18.7%, CCCCc1n[nH]c2c1/C(=N/O)CC(C)(C)C2 -12.1%, CCOC(=O)c1cnc(Nc2nc3ccccc3o2)nc1CSC(=S)N(CC)CC -23%, Cc1ccc(S(=O)(=O)NC(C)C(=O)Nc2ccc3c(c2)OCO3)cc1 (stereo not given) -7.4%, COC(=O)c1cn(CCOc2ccccc2)c2ccccc12 -11.9%, COc1cc(/C=C/C(=O)c2ccc(O)cc2)ccc1OCC#N 29.2%, Cc1cccc(NC(=O)Nc2cccc(C#N)c2)n1 -17.2%, COc1ccc2nc(NC(=O)c3cccs3)sc2c1 -15.7%, O=C(Nc1ccn(Cc2cccc3ccccc23)n1)c1cccnc1 7.1%, COc1cc(N=CC2=C(O)c3ccccc3C2=O)cc(OC)c1 -21.7%, CN(CCO)S(=O)(=O)c1ccc2c(c1)C(=NO)c1cc(S(=O)(=O)N(C)CCO)ccc1-2 -16%, CC(=O)c1cn(CC(=O)Nc2ccccc2F)c2ccccc12 14.5%, CC(=O)OC1C2CCC1C([N+]1(C)CCCCC1)CC2 (stereo not given) -31.7%, CC1=Nc2cc(C(=O)NCC3CCCO3)ccc2Sc2ccc(Br)cc21 (stereo not given) 8.4%, CCN(CC)S(=O)(=O)c1cccc(NC(=O)c2cncc(Br)c2)c1 -54.6%, O=C(N/N=C/c1ccc([N+](=O)[O-])cc1)c1cccc(N2CCCC2=O)c1 -9.3%, COc1ccc2cnn(CCOc3ccccc3)c(=O)c2c1OC -63%, O=C1CN(C(=O)NCC(=O)N[C@H](Cc2ccccc2)C(=O)O)c2ccccc2N1 -34.2%, CCN1CCN(C(=O)c2cc(COc3ccc4ncccc4c3)on2)CC1 26.3%, COC(=O)/C=C/c1ccc(-n2ccnc2)cc1 -9.9%, NC(=O)CC(NC(=O)c1ccccc1)c1ccc(NCCOc2ccccc2)c([N+](=O)[O-])c1 (stereo not given) 1.2%, O=[N+]([O-])c1ccccc1/C=N/Nc1nnc(-c2ccccc2)c(-c2ccccc2)n1 -36.7%, O=C(CCN1CCN(Cc2ccccc2)CC1)NNC(=O)Cc1ccc(Cl)c(Cl)c1 -1.2%, COc1ccc(NC(=O)CNC(=O)c2c(C)nn(C)c2Cl)cc1 -25.4%, O=C(C#Cc1ccccc1)c1ccc([N+](=O)[O-])cc1 38.4%, COc1ccc(NC(=O)C2=C(C)NC(=S)NC2c2ccc(O)c(OC)c2)cc1 (stereo not given) -36.2%, CCCc1cc(-c2n[nH]c(=S)n2-c2cccc(C)c2)cs1 -9.6%, CCOc1ccc(NC(=O)C2CCCN(S(=O)(=O)c3ccc4c(c3)CC(C)N4C(C)=O)C2)cc1 (stereo not given) -4%, Cc1cc(C(=O)CSc2nnnn2-c2ccccc2)c(C)n1CCc1ccccc1 -52.2%, Cc1cc(NS(=O)(=O)c2ccc(NC(=S)NC(=O)c3ccncc3)cc2)no1 -4.1%, Cc1cccc(C)c1OCc1cc(C(=O)N2CCC(c3ccncc3)CC2)no1 6.6%, COc1ccc(C(=O)NC2CCN(CC(=O)NCc3ccccc3F)CC2)cc1 -30.3%, Cc1cc(C)c(NC(=S)N(CCCN2CCN(C)CC2)Cc2cccs2)c(C)c1 -25.1%, O=C(Nc1ccc(Cl)cc1)c1sccc1-n1cccc1 -13%, CS(=O)(=O)N1CCN(c2ccccc2NC(=O)c2ccc(-c3ccc(Br)cc3)o2)CC1 -21.7%, CC(C)OC(=O)c1ccc(COC(=O)c2cccc(-c3nnc(-c4ccccc4)o3)c2)cc1 -13%, CC(=O)N/C(N)=N/c1nc2cc(C)ccc2o1 -10.1%, Cc1ccc(N=Nc2ccc3ccccc3c2O)cc1 19%, CCCCCCc1cc2cc(C(=O)Nc3cccc(OC)c3)c(=O)oc2cc1O 59.9%, COc1ccc(CCCC(=O)N/N=C/c2ccccc2OC)cc1 -14.1%, O=C1c2ccccc2-c2c1cccc2C(=O)N1CCCCC1 -12.6%, O=S(=O)(/N=C(/NC(=S)Nc1ccccc1)c1ccccc1)c1ccc(Cl)cc1 -32.1%, COc1ccc(OC)c(NS(=O)(=O)c2ccc(-c3coc(C)n3)cc2)c1 29.1%, COc1cc(/C=N/n2nnnc2Nc2ccccc2)cc(OC)c1OC -36.9%, Fc1cnc(N2CCN(c3ccccc3)CC2)nc1N1CCN(c2ccccc2)CC1 43.3%, Fc1ccccc1NC(=S)NCCc1ccc(Cl)cc1 -79.8%, Cc1ccc(C(=O)NC(=S)NNS(=O)(=O)c2ccc(C)cc2)cc1 -34.4%, CCC(=O)Nc1nc2ccccc2n1Cc1ccc(C)cc1 31.5%, Cc1cc(C(=O)COC(=O)c2ccc(Br)o2)c(C)n1Cc1ccco1 -24.2%, COc1cccc(COc2ccccc2C2Nc3ccc(Br)cc3C(=O)N2NC(=O)c2ccncc2)c1 (stereo not given) 9.7%, Cc1ccc(C(C)C)c(OCC(O)CN2CC(C)OC(C)C2)c1 (stereo not given) 5.4%, Cc1ccc(Cn2nnc3c(=O)n(Cc4cccc(C)c4)cnc32)cc1 3.6%, COc1ccccc1OCc1ccc(C(=O)N2CCOCC2)o1 -11%, COc1ccc(/C=N/NC(=O)c2cccnc2)cc1O 20%, Cc1ccc(C(=O)Nc2cccnc2Cl)cc1Cl -74.4%, CCN1/C(=C\C(C)=O)Sc2ccc(OC)cc21 16.9%, Nc1[nH]c(N=NC(=O)c2ccc(Cl)cc2)c2ccccc12 -25.6%, Cc1ccc(NC(=O)CCNC(=O)c2ccco2)cc1Cl -23.6%, Nc1nc(-c2ccccc2)cc(N2CCCCC2)n1 6.2%, CCN(C(=O)COc1ccccc1)c1nnc(-c2cccnc2)s1 -10.9%, O=C(NNC1=C(C(=O)C(F)(F)F)CCC1)c1cccc(O)c1 -26.1%, CCOC(=O)N1CCN(C(=O)C2CCN(Cc3ccc(O)c(OCC)c3)CC2)CC1 -15.5%, O=C(Cc1n[nH]c(=O)c2ccccc12)Nc1cccc(S(=O)(=O)N2CCCC2)c1 0.5%, CCSc1nsc(NC(=O)Nc2ccc(F)cc2F)n1 26%, O=C(O)c1cccc(Nc2ccc([N+](=O)[O-])cn2)c1 -19.2%, CCOc1ccc(S(=O)(=O)Nc2cc(F)ccc2F)c2cccnc12 -15.4%, CCCCCCc1nc2ccccc2c(=O)n1NC(=O)c1c(O)c2cccc3c2n(c1=O)CCC3 46.9%, Cc1nc(NC(=O)/C=C/c2ccccc2)n[nH]1 51.1%, COc1cc(NC(=S)NCCCN2CCOCC2)c(OC)cc1NC(=O)c1ccco1 -24.2%, CC(=O)n1cc(Nc2ccc([N+](=O)[O-])cc2)c2ccccc21 -18%, O=C(CSc1nc2scc(-c3ccccc3)c2c(=O)[nH]1)N1CCCCC1 -9.2%, CC(C)[C@@H]1COC(c2cccc(C3=N[C@H](C(C)C)CO3)c2)=N1 -29%

inhibition, active:
N#C/C(=C\c1ccc(Cl)c([N+](=O)[O-])c1)c1ccccn1 47.2%, CCOc1ccc(-c2ccc(SC)nn2)cc1 57.2%, O=c1cc(-c2c(F)c(F)c(F)c(F)c2F)oc2c(F)c(F)c(F)c(F)c12 98.7%, COc1ccc(OC)c2c1C(=O)C(Cl)=C(Cl)C2=O 93.8%, CS(=O)(=O)N(CCC#N)Cc1ccc(/C=C2\C(=O)Nc3ccccc32)o1 57.1%, COc1cc2c(cc1OC)CN(C(=O)CSc1nc(C)cc(C)c1C#N)CC2 54.2%, Cc1ccc(C)c(C(=O)CN2C(=O)c3ccccc3C2=O)c1 56.5%, Cc1ccc(Sc2nnc(Cc3ccccc3)c3ccccc23)cc1 70%, Cn1ncc(Br)c1C(=O)N/N=C/c1cccc(OC2CSC2)c1 60.4%, N#C/C(=C(/O)c1ccc2c(c1)OCO2)c1nc2cc(C(F)(F)F)ccc2s1 86.4%, CS(=O)(=O)c1ccc(Cl)c(NC(=O)CCl)c1 43.3%, O=C(CCl)Nc1cccc(-c2cnc3ccccc3n2)c1 104%, Cc1ccc(S(=O)(=O)NC(C)(C)CSc2nnc(Nc3ccccc3)s2)cc1 64.7%, Cc1nsc(Nc2ccc([N+](=O)[O-])cc2)c1C#N 60.4%
